The results in this text go back to PubChem BioAssay.

Structures are written as SMILES. Activity calls are given as the source filed them.

One test concerns the target Albumin (Bos taurus) (UniProt P02769). Briefly: compounds binding labelled BSA control protein – biochemical, small-molecule microarray, Alexa647 label, 635/667 nm fluorescence, artefact control for SMM control protein annotation, profiling panel (AID 1118).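 Further: score merges 667 nm emission intensity and signal-to-noise per printed compound spot.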 The note with it: BSA-A647 binding, fluorescence 635 nm, higher = more signal.
A short description of test [1]: probe aXIP binding to arrayed compounds – biochemical, NeuroSMM set, 635/667 nm fluorescence, primary screen (AID 1119).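 Further: probe is the protein aXip251-270 applied at 1 µg/mL to compound-printed slides; binding of probe to printed compounds measured as 667 nm fluorescence plus signal to noise.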 To be noted: small-molecule microarray, higher = more signal, called active from +8 up or from −8 down.
Test [2] in a line: probe aNOTCH3 binding on compound microarray – biochemical, small-molecule microarray, 635/667 nm fluorescence, primary screen (AID 1120).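 Further: probe is a biotin-tagged antibody raised against NOTCH3 rather than NOTCH3 protein; score merges spot fluorescence near 667 nm with spot signal to noise.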 To be noted: higher = more signal.
A short description of test [3]: probe aNOTCH2 binding on compound microarray – biochemical, small-molecule microarray, 635/667 nm fluorescence, primary screen (AID 1121).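 Further: score merges feature fluorescence read at 667 nm with its signal to noise.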 To be noted: higher = more signal.
For test [4], the target named is Carbonic anhydrase 2 (Homo sapiens) (UniProt P00918). The test can be described thus: compounds binding carbonic anhydrase 2 – biochemical, small-molecule microarray, Alexa647-labelled CAII, profiling panel (AID 1122). To be noted: CAII-A647 binding fluorescence, higher = more signal.
Test [5] can be described thus: COS7 lysate on small-molecule microarray, probe aHis, 635 nm (AID 1123).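 Further: z-score combines 667nm fluorescence intensity with signal-to-noise per printed compound spot.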 To be noted: COS7 cell lysate, fluorescence, higher = more signal.
Test [6] in a line: probe aLAP1 signal on lysate-treated microarray – cell lysate, small-molecule microarray, COS7 lysate, primary screen (AID 1124).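 Further: lysate comes from COS7 cells expressing LAP1 and is applied at 0.3 µg/mL; score merges spot fluorescence near 667 nm with signal-to-noise over triplicate slides.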 To be noted: probe aLAP1, fluorescence, higher = more signal.
A further test concerns Sam68 (KHDRBS1). Briefly: compounds binding KHDRBS1 protein – biochemical, small-molecule microarray, 635 nm fluorescence, primary screen (AID 1125).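 Further: score merges 667 nm channel intensity with signal to noise over triplicate slides.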 The note with it: higher = more signal.
The test system of test [7] is Chordin-like protein 2 (CHRDL2). The test can be described thus: compounds binding chordin-like 2 – biochemical, small-molecule microarray, 635 nm fluorescence, primary screen (AID 1126).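 Further: printed compound slides probed with Chrdl2 protein at 4 µg/mL for 1 h at 4 C; score merges 667 nm emission intensity with signal to noise over three replicate slides.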 The note with it: fluorescence 635 nm, higher = more signal.
The target in test [8] is Concanavalin-A (Canavalia ensiformis) (UniProt P02866). Briefly: compounds binding concanavalin A lectin – biochemical, small-molecule microarray, Alexa647 label, 635 nm, artefact control for SMM control protein annotation, primary screen (AID 1127).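 Further: z combines 667 nm emission intensity with signal-to-noise across three replicate slides.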 To be noted: ConA-A647 binding fluorescence, higher = more signal.
Chain of Concanavalin-A (Canavalia ensiformis) (P02866 whole entry, looked up): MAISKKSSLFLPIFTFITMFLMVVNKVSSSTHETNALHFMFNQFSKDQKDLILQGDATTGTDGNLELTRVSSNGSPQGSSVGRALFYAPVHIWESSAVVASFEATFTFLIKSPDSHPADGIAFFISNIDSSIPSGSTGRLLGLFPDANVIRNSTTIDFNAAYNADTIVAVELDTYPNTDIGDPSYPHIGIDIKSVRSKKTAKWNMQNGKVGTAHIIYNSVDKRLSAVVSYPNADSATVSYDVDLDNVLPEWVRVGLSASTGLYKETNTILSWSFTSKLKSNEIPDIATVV

Chain of Albumin (Bos taurus) (P02769 whole entry, looked up): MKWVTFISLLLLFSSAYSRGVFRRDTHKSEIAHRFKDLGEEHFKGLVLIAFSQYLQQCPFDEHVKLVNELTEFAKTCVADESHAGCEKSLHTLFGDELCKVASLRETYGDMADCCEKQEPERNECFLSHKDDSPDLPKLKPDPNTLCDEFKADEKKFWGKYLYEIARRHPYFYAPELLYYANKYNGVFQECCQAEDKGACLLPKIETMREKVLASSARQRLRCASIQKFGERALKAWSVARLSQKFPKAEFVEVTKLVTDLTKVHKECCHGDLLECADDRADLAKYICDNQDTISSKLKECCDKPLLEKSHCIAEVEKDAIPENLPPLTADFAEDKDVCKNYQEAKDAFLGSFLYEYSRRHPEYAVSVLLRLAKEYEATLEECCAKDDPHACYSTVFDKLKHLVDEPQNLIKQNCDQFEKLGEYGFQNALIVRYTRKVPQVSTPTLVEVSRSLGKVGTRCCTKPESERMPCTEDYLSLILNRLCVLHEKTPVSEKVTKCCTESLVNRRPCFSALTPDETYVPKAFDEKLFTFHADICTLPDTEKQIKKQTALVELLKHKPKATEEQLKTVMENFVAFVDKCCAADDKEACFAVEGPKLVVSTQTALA

Take `COCCOC(=O)N1C(=O)[C@@]2(c3cc(C#CC4(O)CCCCCC4)ccc31)[C@H](c1ccc(OCCO)cc1)N1[C@H](c3ccccc3)[C@H](c3ccccc3)OC(=O)[C@H]1[C@@H]2C(=O)NC[C@H](O)c1ccccc1`: the composite z-score with Albumin (Bos taurus) was 0.203; in test [2], 0.0039; in test [3] it was -0.115; in test [4], 0.367; in [5] it was 1.71; in [6], 0.288. Also, the results for the composite z-score (in the test with Sam68 (KHDRBS1); in [7]; in test [8]) were 1.29, -0.0516 and 1.12, respectively. The composite Z-score in [1] was -0.317 (inactive).

As for `O=C1C2C=CC(C(O)c3ccc([N+](=O)[O-])cc3)N(Nc3ccc([N+](=O)[O-])cc3)C2C(=O)N1c1ccccc1` (stereo not given), the composite z-score was determined as 0.921 in the test with Albumin (Bos taurus); 0.351 in test [2]; 0.0518 in test [3]; 0.661 in test [4]; 2.71 in test [5]; 0.789 in test [6]. Moreover, the figures for the composite z-score (with Sam68 (KHDRBS1); in [7]; in test [8]) were 1.29, -0.256 and 1.19, respectively. In addition, the composite Z-score in test [1] is 0.373 (inactive).

`CCCC[C@H]1OB(O)C[C@H]2C1=C(C)C[C@H]1C(=O)N(C)C(=O)[C@H]12`: the composite z-score in the test with Albumin (Bos taurus) is 0.748; in [2] it was 0.16; in [3], -0.117; in test [4] it was 0.328; in test [5] it was 0.326; in test [6], 0.308. Further, the composite z-score with Sam68 (KHDRBS1) amounted to 1.08; in test [7], 0.311; in [8], 0.321. In addition, the composite Z-score in test [1] is 0.506 (inactive).

`C[C@@H]1C=CCC(=O)OC[C@H](C)C(=O)N2CCC[C@H]2C(=O)OC1`: the composite z-score was -0.12 in the test with Albumin (Bos taurus); -0.143 in test [2]; -0.0338 in test [3]; -0.0527 in test [4]; -0.0199 in test [5]; 0.0742 in test [6]. The figures for the composite z-score (in the test with Sam68 (KHDRBS1); in test [7]; in [8]) were 1.14, 1.58 and 0.182, respectively. The composite Z-score in [1] is 0.608 (inactive).

On to `C[C@@H]1CC[C@H]2C(=O)O[C@H](COc3ccc(C(C)(C)C)cc3)CN2[C@H]1c1ccc(Br)cc1`, for which the composite z-score was 0.673 in the test with Albumin (Bos taurus); -0.0716 in test [2]; 0.0776 in [3]; -0.113 in [4]; -0.231 in test [5]; 0.157 in test [6]. For the same compound, the composite z-score is -0.734 in the test with Sam68 (KHDRBS1), 0.0828 in test [7] and -0.212 in test [8]. Besides, the composite Z-score in test [1] was 0.458 (inactive).

For the compound `C=C(/C(=C/C[C@H](OC(C)=O)c1ccc(OCCO)cc1)c1cnc2ccccc2c1)C(C)C`, the composite z-score with Albumin (Bos taurus) was -0.154; in [2], 0.0418; in test [3] it was -0.146; in test [4], 0.885; in test [5] it was 0.575; in test [6], -0.315. For the same compound, the figures for the composite z-score (in the test with Sam68 (KHDRBS1); in test [7]; in test [8]) were 1.3, 1.2 and 1.09, respectively. In addition, in test [1], the composite Z-score is -0.229 (inactive).

Consider `CCCC=C(CCC)[C@@H](NC(=O)c1ccc(-c2ccccc2)cc1)c1ccc(C(=O)OC)cc1`, for which the composite z-score is 0.127 in the test with Albumin (Bos taurus); 0.197 in test [2]; 0.0382 in [3]; 0.185 in [4]; 2.41 in test [5]; -0.075 in [6]. For the same compound, the results for the composite z-score (in the test with Sam68 (KHDRBS1); in [7]; in test [8]) were 1.26, -0.955 and 0.724, respectively. In [1], the composite Z-score was 0.0503 (inactive).

For the compound `CC(C)[C@@H](OCc1ccccc1)[C@H](C)C=NOC[C@@H](C)[C@H](OCc1ccccc1)C(C)C`, the composite z-score with Albumin (Bos taurus) is -0.248; in [2], -0.0111; in test [3], -0.126; in test [4], -0.265; in test [5], -0.393; in [6] it was -0.0427. For the same compound, the composite z-score in the test with Sam68 (KHDRBS1) was -0.24; in test [7], 0.457; in [8], 0.31. Besides, in [1], the composite Z-score is -0.161 (inactive).

With `O=C1O[C@@H](c2ccccc2)[C@@H](c2ccccc2)N2[C@@H](c3ccc(O)cc3)[C@]3(C(=O)Nc4ccccc43)[C@@H](C(=O)O)[C@H]12`, the composite z-score in the test with Albumin (Bos taurus) was 0.592; in test [2] it was -0.0903; in test [3], -0.1; in [4], 0.59; in test [5], 1.45; in [6] it was 0.448. For the same compound, the composite z-score in the test with Sam68 (KHDRBS1) was 1.33; in test [7] it was -0.903; in [8], 0.666. For the same compound, in test [1], the composite Z-score is 1.76 (inactive).

As to `CCCCCN1CC=CC23O[C@@H]4C=CCOC(=O)[C@@H]4[C@H]2C(=O)N(C(CO)C(C)C)[C@@H]3C1=O` (stereo not given in full), the composite z-score with Albumin (Bos taurus) is 0.13; in test [2] it was -0.0328; in test [3], -0.13; in test [4] it was 0.286; in test [5], -0.59; in test [6], 1.06. In addition, the composite z-score with Sam68 (KHDRBS1) is -0.827; in test [7], -0.326; in test [8], 0.203. Moreover, the composite Z-score in test [1] is 0.252 (inactive).

`COCCCNC(=O)[C@@]1(Sc2ccc(C)cc2)CC(=O)N(Cc2ccccc2)[C@@H]1c1ccc(CO)cc1I`: the composite z-score with Albumin (Bos taurus) was 0.757; in test [2], -0.178; in test [3], 0.0079; in test [4] it was 0.688; in [5], 0.987; in test [6], 0.791. Besides, the values for the composite z-score (in the test on Sam68 (KHDRBS1); in test [7]; in [8]) were -0.249, -0.527 and -1.27, respectively. The composite Z-score in [1] was 0.394 (inactive).

Turning to `CC(C)CN1CCc2nc(-c3ccccc3)c3c(c2CC1)CO[C@@H](C)C3`, the composite z-score with Albumin (Bos taurus) was -0.249; in test [2], 0.154; in test [3], -0.16; in [4], -0.143; in [5], -0.258; in test [6], -0.673. The composite z-score was -0.168 in the test with Sam68 (KHDRBS1), 0.74 in test [7] and 0.0721 in [8]. Further, the composite Z-score in [1] is -0.002 (inactive).

In the case of `O=C1O[C@@H](c2ccccc2)[C@@H](c2ccccc2)N2[C@@H](c3ccccc3OCCO)[C@]3(C(=O)Nc4ccc(C#CCCO)cc43)[C@@H](C(=O)O)[C@H]12`, the composite z-score worked out at 0.682 in the test with Albumin (Bos taurus); 1.14 in [2]; 0.473 in [3]; 0.58 in test [4]; 1.51 in [5]; 0.133 in test [6]. The composite z-score in the test with Sam68 (KHDRBS1) worked out at 1.2; in [7] it was 0.553; in [8] it was 1.15. Also, the composite Z-score in test [1] was 0.215 (inactive).

`COCC1=C2[C@@H](CCc3ccccc3)OB(O)C[C@@H]2n2c(=O)n(-c3ccccc3)c(=O)n2C1`: the composite z-score was 0.352 with Albumin (Bos taurus); -0.0204 in test [2]; -0.0649 in [3]; 0.0995 in [4]; -0.0955 in test [5]; 0.0421 in test [6]. For the same compound, the composite z-score in the test on Sam68 (KHDRBS1) is -0.0265; in [7], 0.198; in [8], -0.0151. Besides, the composite Z-score in test [1] was -0.532 (inactive).

Regarding `COc1ccc(COC(=O)NN=C2C[C@@H](O)[C@@H](O)[C@@H]3[C@@H]4C(=O)N(Cc5ccc6c(c5)OCO6)C(=O)[C@@H]4CC[C@@H]23)cc1`, the composite z-score with Albumin (Bos taurus) is -0.152; in test [2], 0.218; in test [3], 0.015; in test [4], -0.244; in [5], 0.115; in test [6], 0.616. Further, the values for the composite z-score (in the test with Sam68 (KHDRBS1); in [7]; in [8]) were -0.395, -0.54 and -1.3, respectively. Moreover, the composite Z-score in test [1] is -0.463 (inactive).

As to `C[C@@H](c1ccccc1)N1C(=O)[C@H]2[C@H]3[C@H](O)C=CC(=O)[C@@H]3CC[C@H]2C1=O`, the composite z-score in the test with Albumin (Bos taurus) is 0.0343; in [2], -0.0932; in test [3], -0.132; in test [4], 0.572; in [5] it was -0.263; in [6], 0.146. For the same compound, the composite z-score in the test with Sam68 (KHDRBS1) was 0.456; in test [7], 0.778; in [8] it was 0.518. The composite Z-score in test [1] was -0.325 (inactive).

As to `C=COC[C@H]1CN2[C@@H](CC[C@@H](C)[C@@H]2c2ccc(Br)cc2)C(=O)O1`, the composite z-score worked out at 0.496 with Albumin (Bos taurus); 0.0999 in test [2]; 0.0877 in [3]; 0.459 in test [4]; 0.807 in test [5]; 0.446 in test [6]. In addition, the composite z-score is 1.33 in the test on Sam68 (KHDRBS1), 0.664 in test [7] and 1.03 in test [8]. In addition, the composite Z-score in test [1] is -0.0224 (inactive).
